# Assay outcomes as filed in PubChem BioAssay.
# NPC1 prom act: activators of NPC1 promoter. Potency, µM (series often up to 9.22 µM), hits mostly activators. AID 485313. Huh7 NPC1 promoter luciferase reporter, 24 h. actives 2.4% (n = 320,000); note: nearly all actives have a fitted effect of over 60% in size
#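 Stably transfected Huh7 (NPC1 promoter→luciferase), 1500 cells/well in Opti-MEM + 10% FBS, 2 h settle, then compound 24 h at 37 °C. Luminescence after 10 min with Amplite reagent.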
# ELG1 genotox: genotoxicity induction in ELG1-luciferase HEK293T cells. HEK293T ELG1-luciferase reporter, luminescence, 16 h. Potency, µM (titrated, usually from 46 µM), hits mostly activators. actives 1.3% (n = 330,000). AID 504466; note: nearly all actives have a fitted effect of over 60% in size
#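 16 hr compound incubation (37 °C, 5% CO2) of HEK293T cells carrying luciferase-tagged ELG1; luciferase then measured by ONE-Glo luminescence after 30 min at RT.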
# FLuc modulator: firefly luciferase modulation, counter-screen for miR-21 project | P08659 | actives 6.9% (n = 360,000) | AID 588342 | purified FLuc, Km substrates, luminescence inhibition | Potency, µM (top dose mostly 57.5 µM), hits mostly inhibitors; note: nearly all actives have a fitted effect of over 55% in size
# Target sequence (P08659 whole entry, looked up): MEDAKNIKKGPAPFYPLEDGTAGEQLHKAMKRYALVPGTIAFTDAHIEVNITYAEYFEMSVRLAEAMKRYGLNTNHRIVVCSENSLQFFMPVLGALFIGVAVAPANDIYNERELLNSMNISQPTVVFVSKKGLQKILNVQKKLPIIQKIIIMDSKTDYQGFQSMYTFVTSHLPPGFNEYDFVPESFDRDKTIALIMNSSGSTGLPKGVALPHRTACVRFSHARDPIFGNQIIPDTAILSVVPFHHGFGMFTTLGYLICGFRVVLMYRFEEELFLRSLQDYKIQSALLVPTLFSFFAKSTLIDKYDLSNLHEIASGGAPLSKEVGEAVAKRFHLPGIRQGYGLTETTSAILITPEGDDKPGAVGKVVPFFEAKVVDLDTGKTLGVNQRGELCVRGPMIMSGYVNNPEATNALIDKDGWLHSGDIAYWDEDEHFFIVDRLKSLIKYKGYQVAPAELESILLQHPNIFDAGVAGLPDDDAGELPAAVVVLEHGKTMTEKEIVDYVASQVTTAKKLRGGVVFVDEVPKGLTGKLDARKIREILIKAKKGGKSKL
#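 Biochemical qHTS of compounds, final roughly 60 µM downward over six points, against 10 nM purified firefly luciferase using Km concentrations of substrates (10 uM D-luciferin, 10 uM ATP) in Tris acetate pH 7.5 buffer; luminescence output.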
# Rab9 prom act: activators of Rab9 promoter. Huh7 Rab9 promoter-luciferase reporter, luminescence, 24 h. Potency, µM (titrated, usually from 9.22 µM), actives largely listed as activators. actives 2.8% (n = 320,000). AID 485297; note: nearly all actives have a fitted effect of over 60% in size
#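 Quantitative HTS format; Huh7 Rab9-luciferase reporter cells (1500/well) receive compound 2 h post-plating, incubate 24 h at 37 °C, then get luciferase reagent for 10 min before luminescence reading.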
# ELG1 repair inh: inhibitors of ELG1-dependent DNA repair in HEK293T cells. HEK293T ELG1-luciferase reporter, luminescence, 16 h; DNA damage induced by 5-fluorouridine. Potency, µM (titrated, usually from 46.1 µM), usual class: inhibitors. actives 2.3% (n = 330,000); note: nearly all actives have a fitted effect of over 55% in size
#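 Luminescence from the luciferase reporter, measured 30 min after ONE-Glo reagent at room temperature, was the read-out. Beforehand, 2,000 cells per well were exposed for 16 hr at 37 °C to 5-fluorouridine together with compound or vehicle.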
# SMN2 splice enh: enhancers of SMN2 splice variant expression; HEK293 SMN2-luciferase splicing reporter, luminescence, 30-36 h; Potency, µM (titrated, usually from 46.1 µM), hits mostly activators; actives 2.8% (n = 210,000); note: nearly all actives have a fitted effect of over 55% in size
#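 HEK293 cells carry an SMN2 […]–luciferase reporter in which exon 7 inclusion puts luciferase in frame. Cells were plated 10-12 h before compound addition, then incubated 30-36 h at 37C. ONE-Glo luminescence was read; sodium butyrate at 4.5 mM final served as control.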
# Hits are given with their value; i = inactive; ? = inconclusive; nt = no result shown; [ ] = remark or other dose. Rows were chosen to be rich in hits. Some 9.2% of all compounds tested hit in one or more screens of this group. Calls come from the whole dose curve; as a rule, active = well fitted curve in the direction sought with a large enough effect; inconclusive = small, poorly fitted or top-dose-only effect, or another doubt; inactive = no such curve, though single readings can be large; an effect the other way counts as inactive or inconclusive.
SMILES,NPC1 prom act,ELG1 genotox,FLuc modulator,Rab9 prom act,ELG1 repair inh,SMN2 splice enh
CC(=O)Nc1ccc(SCC(=O)c2cc(C)n(-c3ccccc3F)c2C)cc1,?,?,6µM,i,?,i
CC(C)c1nnc(NC(=O)c2cccs2)s1,2.82µM,4.11µM,13.5µM,2.51µM,?,14.1µM
CCOc1ncccc1C(=O)OCC(=O)NC(=O)c1ccccc1,i,i,i,i,i,nt
Brc1ccc(-c2nc3ccccc3s2)s1,?,?,1.1µM,1.6µM,?,14µM
CC(C)CC(NC(N)=O)C(=O)OCC(=O)Nc1ccc(OC(F)F)cc1 (stereo unspecified),i,i,i,i,i,i
CC(=O)Oc1cccc(C(=O)Nc2ccc(NC(=O)c3cccs3)cc2)c1,4.5µM,?,i,?,?,nt
COc1ccc(O)c(C(=O)c2cnn(-c3ccc(Cl)cc3)c2)c1,i,i,17µM,i,i,nt
CCSc1nn2c(=O)c3ccccc3nc2s1,3.5µM,5µM,19µM,2.5µM,?,14µM
CCOC(=O)c1c(-c2ccccc2)nc2ccc(C)cn12,3.55µM,?,9.53µM,2.24µM,?,i
CCOC(=O)Cc1csc(NC(=O)c2ccc(Br)s2)n1,i,i,24µM,i,i,i
COc1ccc(CC(=O)NNS(=O)(=O)c2ccccc2[N+](=O)[O-])cc1,i,i,i,i,i,nt
CN(C)c1ccc(/C=C/C=C2/SC(=S)N(c3ccccc3)C2=O)cc1,?,i,4.78µM,?,?,i
CCOc1cc(/C=N/NC(=O)c2nnn(-c3nonc3N)c2C)ccc1OCc1cccc(F)c1,i,i,i,i,i,nt
Cc1nc2c(-c3ccccc3)c(C)[nH]n2c(=O)c1Cc1ccc(Br)cc1,nt,nt,i,nt,nt,i
CN1CCc2c(sc(NC(=O)c3ccc4ccccc4c3)c2C(N)=O)C1,?,10.3µM,2.69µM,?,?,nt
CCOC(=O)C1=C(C)N(c2ccccc2)C(=O)/C1=C\c1ccc(O)c(OC)c1,i,i,?,i,?,nt
Cc1ccc(CNc2ncnc3c2cnn3-c2ccc(Cl)cc2)cc1,nt,nt,i,nt,nt,nt
CCCCN1C(=O)c2[nH]nc(-c3ccccc3O)c2C1c1cc(Br)c(O)c(OC)c1 (stereo unspecified),nt,nt,i,nt,nt,i
COc1ccc(/C=C/C(=O)Nc2nc(C)c(C(=O)N(C)C)s2)cc1OC,i,i,i,i,i,i
COc1ccc(N(C)S(=O)(=O)c2cccc(C(=O)Nc3ccc(OC)nc3)c2)cc1,i,i,i,i,18.4µM,i
Cc1ccc(-n2c(C)c([N+](=O)[O-])c3ccc(O)c(CN(C)C)c32)cc1,i,i,i,i,?,i
CCCNC(=O)c1c(N)n(-c2cc(OC)cc(OC)c2)c2nc3ccccc3nc12,i,i,i,i,18µM,i
Cc1ccnc(-n2c(C)cc(/C=N/NC(=O)COc3cccc4cccnc34)c2C)c1,i,i,13.5µM,i,i,nt
CCOc1ccc2nc(SCC(=O)c3cccs3)sc2c1,2.51µM,14.6µM,2.69µM,2.82µM,?,?
COc1ccc(S(=O)(=O)Nc2cccc(-c3ccc(N4CCCC4)nn3)c2)cc1OC,nt,nt,16.9µM,nt,nt,nt
SMILES,NPC1 prom act,ELG1 genotox,FLuc modulator,Rab9 prom act,ELG1 repair inh,SMN2 splice enh
O=c1oc2ccccc2n1CCn1c2ccccc2c2nc3ccccc3nc21,i,i,i,i,?,i
CCCC(c1nnnn1CC1CCCO1)N1CCN(c2nc3ccccc3s2)CC1 (stereo unspecified),i,i,i,i,23.1µM,i
O=c1[nH]nc(N/N=C/c2ccccc2OC(F)F)c(=O)[nH]1,i,i,?,i,i,nt
N/C(=N\OC(=O)c1ccco1)c1ccc(Br)cc1,?,?,6.7µM,?,?,i
CCc1cc(/C(Cc2csc(C)n2)=N/O)c(O)cc1O,i,i,i,i,?,i
C=CC(=O)Nc1ccc(Nc2nc(NC3CCC(N(C)C)CC3)nc3c2ncn3C(C)C)cc1 (stereo unspecified),nt,i,nt,nt,2.3µM,nt
CCOC(=O)C1=C(c2ccccc2)NC(=S)NC1c1cccc([N+](=O)[O-])c1 (stereo unspecified),i,i,i,i,i,nt
C=CCn1c(Oc2cc(C)ccc2C)nc2c1c(=O)n(C)c(=O)n2C,i,i,i,i,?,i
Cc1ccc(C(=O)Nc2nnc(COc3ccccc3)s2)cc1,i,i,i,i,i,nt
Cc1cn2c(=O)cc(COC(=O)c3cccc(NC(=O)COc4ccccc4)c3)nc2s1,nt,nt,i,nt,nt,nt
CCOc1ccc(NC(=O)C2CCCN(S(=O)(=O)c3cccc4nsnc34)C2)cc1 (stereo unspecified),i,i,i,i,23.1µM,i
Cn1cccc1/C=C1\SC(=O)N(c2ccc(O)cc2)C1=O,?,?,?,?,?,13µM
